Results reported in PubChem BioAssay (NCATS).
Records with an inconclusive call do not appear. Where a structure was tested more than once in an assay, its records may differ in their call. Unmarked numbers belong to inactive results. Active and inactive are the calls of the source. Calls come from the whole dose curve; as a rule, active = well fitted inhibition curve with a large enough effect; inconclusive = small, poorly fitted or top-dose-only effect; inactive = flat fitted curve, though single readings scatter.
Potency is the fitted concentration of half-maximal effect.

Assay: qHTS for Inhibitors of Plasmodium falciparum (DD2) proliferation (AID 504314);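 for activity, negative = inhibition: parasite DNA measured by SYBR Green fluorescence after red cell lysis; plate controls were DMSO vehicle for no effect and artemisinin wells for full effect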
Details: P. falciparum Dd2 in erythrocytes, SYBR Green growth, 72 h; series mostly up to 6.11 µM; activity, negative = inhibition: at the top concentration
Procedure, shortened: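 Fluorescence read-out (ex 485/em 535 nm) of SYBR Green-stained parasite DNA quantifies intraerythrocytic growth. Cultures at 0.3% parasitemia and 2.5% hematocrit were treated for 72 h; data normalized to DMSO and 0.29 uM artemisinin wells.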
With CCCCc1cc2c(cn1)=C(OC(=O)c1cccs1)C(C)(OC(=O)CC)C(=O)C=2 (stereo not drawn) the activity, negative = inhibition was 1.64% [at 1.12 µM] and the Potency was 1890 nM (active).
For COC(=O)C1=C(C(=O)OC)[C@@H]2N(C)c3ccccc3[C@@]23C[C@@H](CO)N(C(=O)NC2CCCCC2)C3=N1, the “activity, negative = inhibition” value was -15.9%.
With COc1cccc([C@@H]2Oc3ccc(OC)cc3C(=O)[C@@H]2OC(=O)N[C@H]2CCCc3ccccc32)c1 the “activity, negative = inhibition” value was -23.5%.
In the case of COC(=O)N[C@H](C(C(=O)OC)=C(C)NCc1ccccc1)c1ccccc1, the “activity, negative = inhibition” value is reported as -5.35%.
For COC(=O)C1=C(C)N(Cc2ccccc2)C(=NCc2cc(OC)c(OC)c(OC)c2)NC1CCc1ccccc1 (stereo not drawn), the Potency was 1060 nM (active).
In the case of CCOC(=O)[C@@]1([C@@H](NC(=O)OC)c2cccc(C)c2)CCCC1=O, the “activity, negative = inhibition” value is reported as 8.63%.
In the case of CC1=CC[C@@H](COc2ccccc2)O[C@@]2(C1)C(=O)N(Cc1ccccc1C(F)(F)F)c1ccccc12, the “activity, negative = inhibition” value is reported as -28.6%.
In the case of CCCCc1cc2c(cn1)C(=O)C(C)(OC(C)=O)C(=O)C2 (stereo not drawn), the activity, negative = inhibition is reported as -3.91% [at 1.12 µM] and the Potency is reported as 1690 nM (active).
With CCCC[C@]12Cc3ccccc3[C@H](O1)c1c(cc(-c3ccccc3)oc1=O)O2 the Potency was 1690 nM (active).
With COC(=O)C=P(c1ccccc1)(c1ccccc1)c1ccccc1 the “activity, negative = inhibition” value was -6.22%.
For COC(=O)N[C@@H](C=Cc1ccccc1)C[N+](=O)[O-], the “activity, negative = inhibition” value was -8.55%.
In the case of COc1ccc(OC[C@H]2CN3[C@H](c4ccc(Br)cc4)[C@H](C)CC[C@H]3C(=O)O2)cc1, the Potency is reported as “inactive”.
In the case of CC(C)=CCC12CC3[C@@H](O)C(C(=O)c4ccccc4)(C1=O)C(=O)C(CC=C(C)C)(C2=O)C3(C)C (stereo partly drawn), the “activity, negative = inhibition” value is reported as -11.9%.
In the case of CCCCC1=CC2=C(c3ccco3)C(=O)C(C)(OC(=O)c3ccc(OC)cc3)C(=O)C2=CN1CCN1CCOCC1 (stereo not drawn), the Potency is reported as “inactive”.
COc1ccc(-c2nc3c(c4c2C[C@H](c2ccccc2)OC4)CN(C(=O)c2cccnc2)CC3)c(C)c1 gave an activity, negative = inhibition of 2.56% [at 1.12 µM].
For CC(=O)OC[C@H]1O[C@H](CCON=C(C)CCN2CCCc3nc(C)c(C)cc32)C=C[C@H]1OC(C)=O, the “activity, negative = inhibition” value was -8.76%.
In the case of CC(C)=CCCC(C)=CCN1C(=O)[C@]2(O[C@H](C)CC3=CCCC32)c2c(Br)cccc21 (stereo partly drawn), the “activity, negative = inhibition” value is reported as -7.58%.
In the case of CCCC[C@]12Cc3cc(C#N)ccc3[C@H](O1)c1c(c3cc(F)ccc3oc1=O)O2, the “activity, negative = inhibition” value is reported as 3.23%.
In the case of COC(=O)C1=C(C)N(Cc2ccccc2)C(=NCc2cc(OC)c(OC)c(OC)c2)NC1c1cccc(F)c1 (stereo not drawn), the Potency is reported as 1190 nM (active).
For O=C1Nc2cccc(Br)c2[C@@]12O[C@H](COc1ccccc1)CC1=CCCC12 (stereo partly drawn), the “activity, negative = inhibition” value was -1.12%.
For C=C(C(C)=O)C(O)c1ccco1 (stereo not drawn), the “activity, negative = inhibition” value was -9.18%.
In the case of CC(C)(C)Nc1oc(-c2ccccc2)nc1-c1ccc(C(F)(F)F)cc1, the “activity, negative = inhibition” value is reported as -4.97%.
With CCCCC1=CC2=C(c3ccco3)C(=O)C(C)(OC(=O)c3ccc(OC)cc3)C(=O)C2=CN1C1CCCCC1 (stereo not drawn) the Potency was “inactive”.
COC(=O)CCCC1=CC2=C(c3ccccc3)C(=O)C(C)(OC(=O)C3CCCC3)C(=O)C2=CN1Cc1ccc(OC)cc1 (stereo not drawn) gave an activity, negative = inhibition of 1.81% [at 1.12 µM].
For COC(=O)[C@H]1[C@@H](c2ccccc2)NC(=O)N(CCc2cc(OC)c(OC)c(OC)c2)[C@@H]1C, the “activity, negative = inhibition” value was -9.3%.
For COCOc1cc(OC)ccc1C(=O)C=Cc1ccc([N+](=O)[O-])cc1, the Potency was 1500 nM (active).
With C[C@@H]1CC[C@H]2C(=O)O[C@@H](COc3ccc(C(C)(C)C)cc3)CN2[C@H]1c1ccc(Br)cc1 the “activity, negative = inhibition” value was -8.85%.
In the case of CCN(CC)CCCN=C1NC(c2cccc(F)c2)C(C(=O)OC)=C(C)N1Cc1ccccc1 (stereo not drawn), the “activity, negative = inhibition” value is reported as 1.89%.
In the case of C=CCCCC=C(C)[C@H](OCc1ccc(OC)cc1)[C@H](CCC=C(C)C(N)=O)OC, the “activity, negative = inhibition” value is reported as -9.21%.
With COc1cccc([C@@H]2Oc3ccc(Br)cc3C(=O)[C@@H]2OC(=O)N[C@H]2CCCc3ccccc32)c1 the “activity, negative = inhibition” value was -6.46%.
With CCCCCCCC1Cc2ccccc2C(C(C(=O)OC)C(=O)OC)N1C(=O)OC (stereo not drawn) the “activity, negative = inhibition” value was -11%.
With CC1(OC(=O)C2CCCC2)C(=O)C=C2C=C(c3ccsc3)N(c3cccc(C#N)c3)C=C2C1=O (stereo not drawn) the Potency was “inactive”.
In the case of COc1cccc2c1[C@H](C=Cc1ccccc1)[C@@H]([C@H](O)CO)OC2, the “activity, negative = inhibition” value is reported as -5.7%.
With COC(=O)C1=C(C(=O)OC)[C@@H]2N(C)c3ccccc3[C@@]23CCC(=O)N(CC(C)C)C3=N1 the “activity, negative = inhibition” value was -7.7%.
In the case of C=CCOC(=O)C(C(C)=O)[C@@H](NC(=O)OC)c1ccc2ccccc2c1 (stereo partly drawn), the “activity, negative = inhibition” value is reported as 5.94%.
With COc1ccc(-c2nc(-c3ccccc3)c(NC(C)C)o2)cc1 the Potency was 1690 nM (active).
